# Laboratory results taken from PubChem BioAssay (NCATS).
# Inconclusive results are not listed. The source made the active and inactive calls. Unless noted, calls come from the whole dose curve.
# Key:
# [1] = qHTS for identification of novel therapeutic agents for treatment of microphthalmiaassociated transcription factor (MiT) renal cell carcinoma (RCC) (AID 1963991); details: CellTiter-Glo, 48 h; for z-score: stronger effect = lower value; for Potency: active = Z-AUC below -0.8 in all three lines; note: potency is the fitted concentration of half-maximal effect
# How it was run: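 Three TFE3-fusion RCC cell lines (UOK109, UOK124, UOK145), 500 cells/well, were exposed to the 1912-compound MIPE 4.0 library for 48 hours at 37 C. Viability was read by CellTiter-Glo luminescence, normalised to DMSO (100%) and empty wells (0%), with 11-concentration curve fits.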
# [2] = qHTS drug screen for cell cycle checkpoint inhibitors in PARPi-resistant BRCA-mutant ovarian cancer cell lines. (AID 1963452); details: PEO1/OlaR viability, CellTiter-Glo luminescence, 96 h; for Z-AUC: stronger effect = lower value; note: potency is the fitted concentration of half-maximal effect
# How it was run: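 PEO1, PEO4 and PEO1/OlaR ovarian cancer cells, 600 per well, exposed 96 h at 37C to a dilution series. Viability read by CellTiter-Glo luminescence, normalized to DMSO and empty wells; activity summarized as Z-AUC.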
# [3] = system: 3D7; experiment: qHTS profiling for inhibitors of Plasmodium falciparum proliferation (AID 504749; active = well fitted inhibition curve with a large enough effect;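 note: 0% = DMSO vehicle and full inhibition = artemisinin control; nearly all actives have a fitted effect of over 60% in size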); details: P. falciparum in erythrocytes, SYBR Green DNA, 72 h; series mostly up to 28.7 µM
# How it was run: (§1)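 SYBR Green fluorescence (ex 485 nm, em 535 nm) reports parasite DNA after 72 h compound exposure of infected red cells at 0.3% parasitemia, 2.5% hematocrit; signal normalized to 0.29 uM artemisinin and vehicle wells.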
# [4] = system: 7G8; experiment: as above; details: P. falciparum in erythrocytes, SYBR Green DNA, 72 h; series mostly up to 28.7 µM
# How it was run: as §1
# [5] = TFE3-RCC UOK109 viability, measured here: UOK109 Z-AUC
# [6] = TFE3-RCC viability, measured here: UOK124 Z-AUC
# [7] = TFE3-RCC viability, measured here: UOK145 Z-AUC
# [8] = measured here: PEO1 parental Z-AUC
smiles,measurement,setting,value
CCN1CCN(C(=O)N[C@H](C(=O)N[C@@H]2C(=O)N3C(C(=O)O)=C(CSc4nnnn4C)CS[C@@H]23)c2ccc(O)cc2)C(=O)C1=O,z-score,[1]; [5],3.06
same,z-score,[1]; [6],1.43
same,z-score,[1]; [7],2.48
NC[C@H]1O[C@H](O[C@H]2[C@@H](O)[C@@H](O[C@H]3O[C@H](CO)[C@@H](O)[C@H](N)[C@@H]3O)[C@H](N)C[C@@H]2N)[C@H](N)C[C@H]1O,z-score,[1]; [5],2.03
same,z-score,[1]; [6],0.18
same,z-score,[1]; [7],1.86
N#CC(=C(O)c1ccc(Cl)cc1Cl)c1nc2cc(Cl)ccc2c(=O)[nH]1,z-score,[1]; [5],0.465
same,z-score,[1]; [6],1.29
same,z-score,[1]; [7],0.266
Cc1cc(-c2nnc3n2CCCCC3)c(C)n1-c1ccccc1,z-score,[1]; [5],0.931
same,z-score,[1]; [6],0.469
same,z-score,[1]; [7],0.656
COc1ccc(Nc2cc(-c3cnc(N)nc3)nc(N3CCOCC3)n2)cn1,Z-AUC,[2],0.44 (inactive)
same,Z-AUC,[2]; [8],-0.145
same,Z-AUC,[2]; measured here: PEO4 Z-AUC,0.339
same,Potency,[1]; TFE3-RCC UOK109 viability,0.526 µM (active)
same,z-score,[1]; [5],-1.16
same,z-score,[1]; [6],-2.53
same,z-score,[1]; [7],-2.08
CN[C@H](CC(C)C)C(=O)N[C@H]1C(=O)N[C@@H](CC(N)=O)C(=O)N[C@@H]2C(=O)N[C@H]3C(=O)N[C@H](C(=O)N[C@H](C(=O)O)c4cc(O)cc(O)c4-c4cc3ccc4O)[C@H](O)c3ccc(c(Cl)c3)Oc3cc2cc(c3O[C@@H]2O[C@H](CO)[C@@H](O)[C@H](O)[C@@H]2O[C@H]2C[C@](C)(N)[C@H](O)[C@H](C)O2)Oc2ccc(cc2Cl)[C@H]1O,z-score,[1]; [5],0.508
same,z-score,[1]; [6],0.868
same,z-score,[1]; [7],0.133
CC1(C)[C@H](O[C@H]2O[C@H](C(=O)O)[C@@H](O)[C@H](O)[C@H]2O[C@@H]2O[C@H](C(=O)O)[C@@H](O)[C@H](O)[C@H]2O)CC[C@@]2(C)[C@H]1CC[C@]1(C)[C@H]2C(=O)C=C2[C@H]3C[C@@](C)(C(=O)O)CC[C@]3(C)CC[C@]21C,z-score,[1]; [5],0.831
same,z-score,[1]; [6],0.728
same,z-score,[1]; [7],0.774
CCCCCCCCCCCCCCCC(=O)OC[C@@H](NC(=O)C(Cl)Cl)[C@H](O)c1ccc([N+](=O)[O-])cc1,z-score,[1]; [5],1.8
same,z-score,[1]; [6],0.082
same,z-score,[1]; [7],0.929
COc1ccc([C@@H]2CNC(=O)C2)cc1OC1CCCC1,Z-AUC,[2],-0.0996 (inactive)
same,Z-AUC,[2]; [8],-0.168
same,Z-AUC,[2]; measured here: PEO4 Z-AUC,0.0398
same,Potency,[3],inactive
same,Potency,[4],inactive
Cc1cc(Nc2ncc3c(n2)N(C)C(=O)N(c2cc(NC(=O)c4cccc(C(F)(F)F)c4)ccc2C)C3)n(C)n1,Z-AUC,[2],-1.62 (inactive)
same,Z-AUC,[2]; [8],-1.69
same,Z-AUC,[2]; measured here: PEO4 Z-AUC,-1.33
same,Potency,[1]; TFE3-RCC UOK109 viability,0.264 µM (active)
same,z-score,[1]; [5],-1.56
same,z-score,[1]; [6],-1.08
same,z-score,[1]; [7],-2.15
COc1cc(C)c(C=CC(C)=CC=CC(C)=CC(=O)O)c(C)c1C,z-score,[1]; [5],0.993
same,z-score,[1]; [6],0.342
same,z-score,[1]; [7],1.02
Nc1nc2c(c(=O)[nH]1)N(C=O)[C@H](CNc1ccc(C(=O)N[C@@H](CCC(=O)O)C(=O)O)cc1)CN2,Z-AUC,[2],1.12 (inactive)
same,Z-AUC,[2]; [8],1.3
same,Z-AUC,[2]; measured here: PEO4 Z-AUC,1.01
same,Potency,[3],inactive
same,Potency,[4],inactive
C[C@@H]1[C@H](C)CC[C@]2(C(=O)O)CC[C@]3(C)C(=CC[C@@H]4[C@@]5(C)C[C@@H](O)[C@H](O)[C@@](C)(CO)[C@H]5CC[C@]43C)[C@@H]12,z-score,[1]; [5],0.114
same,z-score,[1]; [6],0.271
same,z-score,[1]; [7],0.0304
COc1ccc(S(=O)(=O)Nc2cccnc2Nc2ccc(O)cc2)cc1,Potency,[2],1.38 µM (active)
same,Z-AUC,[2]; [8],-1.73
same,Z-AUC,[2]; measured here: PEO4 Z-AUC,-1.84
same,Potency,[1]; TFE3-RCC UOK109 viability,0.132 µM (active)
same,z-score,[1]; [5],-0.858
same,z-score,[1]; [6],-1.8
same,z-score,[1]; [7],-1.74
C[C@H]1O[C@H](O[C@H]2[C@H](O)[C@@H](O)[C@@H](O[C@H]3[C@H](O)[C@@H](O)C(O)O[C@H]3CO)O[C@H]2CO)[C@H](O)[C@@H](O)[C@H]1N[C@H]1C=C(CO)[C@@H](O)[C@H](O)[C@@H]1O (some centres not stated),z-score,[1]; [5],0.975
same,z-score,[1]; [6],0.169
same,z-score,[1]; [7],1.64
C[C@H]1C[C@H]2[C@@H]3CCC4=CC(=O)C=C[C@]4(C)[C@@H]3C(=O)C[C@]2(C)[C@@]1(O)C(=O)CO,z-score,[1]; [5],0.188
same,z-score,[1]; [6],0.279
same,z-score,[1]; [7],1.74
N#CNC(=NCCCCCCOc1ccc(Cl)cc1)Nc1ccncc1,Potency,[2],0.0347 µM (active)
same,Z-AUC,[2]; [8],-3.38
same,Z-AUC,[2]; measured here: PEO4 Z-AUC,-3.13
same,Potency,[1]; TFE3-RCC UOK109 viability,7.43 µM (active)
same,z-score,[1]; [5],-0.809
same,z-score,[1]; [6],-2.82
same,z-score,[1]; [7],-3.43
CN1[C@H]2CC(OC(=O)[C@@H](CO)c3ccccc3)C[C@H]1[C@H]1O[C@H]12 (some centres not stated),z-score,[1]; [5],0.573
same,z-score,[1]; [6],0.895
same,z-score,[1]; [7],0.977
CC(=O)N[C@@H]1[C@H](O[C@@H]2c3ccc(c(Cl)c3)Oc3cc4cc(c3O[C@H]3O[C@H](CO)[C@@H](O)[C@H](O)[C@H]3NC(=O)CCCCCCCC(C)C)Oc3ccc(cc3Cl)C[C@H]3NC(=O)[C@H](N)c5ccc(O)c(c5)Oc5cc(O)cc(c5)[C@H](NC3=O)C(=O)N[C@H]4C(=O)N[C@H]3C(=O)N[C@@H]2C(=O)N[C@@H](C(=O)O)c2cc(O)cc(O[C@H]4O[C@H](CO)[C@@H](O)[C@H](O)[C@H]4O)c2-c2cc3ccc2O)O[C@H](CO)[C@@H](O)[C@@H]1O,z-score,[1]; [5],0.106
same,z-score,[1]; [6],0.36
same,z-score,[1]; [7],0.292
